# Records with an inconclusive call do not appear. A call without a number means that no potency is given here. Activity calls are given as the source filed them. Calls follow the shape of the dose curve; as a rule, active = well fitted curve in the direction sought with a large enough effect; inconclusive = small, poorly fitted or top-dose-only effect, or another doubt; inactive = no such curve, though single readings can be large; an effect the other way counts as inactive or inconclusive.
# Legend:
# [1] = qHTS assay to identify small molecule inhibitors of chordoma cells - UCH-2 (AID 1259356); details: UCH-2 chordoma viability, CellTiter-Glo ATP luminescence, 48 h; series mostly up to 46.1 µM
# [2] = P-glycoprotein substrates identified in KB-8-5-11 adenocarcinoma cell line, qHTS therapeutic library screen (AID 1346987); details: KB-8-5-11 (P-gp overexpressing) viability, CellTiter-Glo, 72 h; series mostly up to 44.5 µM; also: nearly all actives have a fitted effect of over 65% in size
# How it was run: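 Compounds are pinned in dose-response onto KB-8-5-11 cells (500 cells/well, colchicine-free medium) and left 72 h at 37 degree C. CellTiter-Glo luminescence then yields AC50 values.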
SMILES,Potency [1],Potency [2]
Cc1ncc(C[n+]2csc(CCOP(=O)(O)OP(=O)(O)O)c2C)c(N)n1,inactive,inactive
CC(C)c1nc(N(C)S(C)(=O)=O)nc(-c2ccc(F)cc2)c1/C=C/C(O)CC(O)CC(=O)O (centres undefined),inactive,inactive
FC(F)OC(Cl)C(F)(F)F (centres undefined),inactive,inactive
NC(=O)OC[C@@H]1[C@H](NC(=O)/C(=N\OCC(=O)O)c2csc(N)n2)C(=O)N1S(=O)(=O)O,inactive,inactive
CC(C)=CCC/C(C)=C/C=C/C(C)=C/C=C/C(C)=C/C=C/C=C(C)/C=C/C=C(C)/C=C/C=C(\C)CCC=C(C)C,inactive,inactive
O=C(O)c1cc(O)c2c(c1)[C@H]([C@H]1c3cc(C(=O)O)cc(O)c3C(=O)c3c(O[C@@H]4O[C@H](CO)[C@@H](O)[C@H](O)[C@H]4O)cccc31)c1cccc(O[C@@H]3O[C@H](CO)[C@@H](O)[C@H](O)[C@H]3O)c1C2=O,inactive,inactive
CC(=O)N[C@@H]([C@@H](O)[C@H](O)[C@H](O)CO)[C@@H](O)CC(=O)C(=O)O,inactive,inactive
O=C1NCCN1c1ncc([N+](=O)[O-])s1,inactive,inactive
C=CC[N@@+]12CC[C@@]34c5ccccc5N5/C=C6/[C@H]7C[C@H]8[C@@]9(CC[N@@+]8(CC=C)C/C7=C/CO)c7ccccc7N(/C=C(/[C@@H](C[C@@H]31)/C(=C\CO)C2)[C@H]54)[C@@H]69,inactive,inactive
COc1ccc(C(=O)CCC(=O)O)c2ccccc12,inactive,inactive
CO/N=C(\C(=O)N[C@@H]1C(=O)N2C(C(=O)O)=C(CSc3nc(C)c(CC(=O)O)s3)CS[C@H]12)c1csc(N)n1,inactive,inactive
CCCCO,inactive,inactive
CSCCC(N)C(=O)O (centres undefined),inactive,inactive
OCC(O)CO,inactive,inactive
C[N@+]12CCCC[C@@H]1CCC(=C(c1cccs1)c1cccs1)C2,inactive,inactive
CO[C@H]1C=CO[C@@]2(C)Oc3c(C)c(O)c4c(O)c(cc(O)c4c3C2=O)NC(=O)/C(C)=C\C=C/[C@H](C)[C@H](O)[C@@H](C)[C@@H](O)[C@@H](C)[C@H](OC(C)=O)[C@@H]1C,inactive,inactive
CC[C@@H](C)[C@H](N)C(=O)O,inactive,inactive
Cc1ccc(S(=O)(=O)NC(=O)N[C@@H](C)Cc2ccccc2)cc1,inactive,inactive
CNC(=O)[C@H](Cc1c[nH]c2ccccc12)NC(=O)[C@@H](CC(=O)NO)CC(C)C,inactive,inactive
Nc1nccs1,inactive,inactive
CC(C)CCCCCCc1ccc(O)cc1,inactive,inactive
CCCCC(O)c1ccccc1 (centres undefined),inactive,inactive
NC[C@@H]1O[C@H](O[C@H]2[C@@H](O)[C@H](O[C@@H]3[C@@H](O)[C@H](N)C[C@H](N)[C@H]3O[C@H]3O[C@H](CO)[C@@H](O)[C@H](O)[C@H]3N)O[C@@H]2CO)[C@H](N)[C@@H](O)[C@@H]1O,inactive,inactive
C[C@@H]1C[C@H]2[C@@H]3CCC4=CC(=O)C=C[C@]4(C)[C@@]3(F)[C@@H](O)C[C@]2(C)[C@@]1(O)C(=O)COC(=O)c1cccc(S(=O)(=O)O)c1,inactive,inactive
COc1cc(C)c(/C=C/C(C)=C/C=C/C(C)=C/C(=O)O)c(C)c1C,inactive,inactive
CCCCCCCCCCCC(=O)N(CCO)CCO,inactive,inactive

SMILES,Potency [1],Potency [2]
CC(=O)N[C@@H](C=O)[C@@H](O)[C@H](O)[C@H](O)CO,inactive,inactive
COc1ccc(/C=C/C(=O)O)cc1,inactive,inactive
Oc1cccc(O)c1O,inactive,inactive
c1ccc2cc(C3=NCCN3)ccc2c1,inactive,inactive
COc1c(O[C@@H]2O[C@H](CO)[C@@H](O)[C@H](O)[C@H]2O)cc2c(c1OC)-c1ccc(SC)c(=O)cc1[C@@H](NC(C)=O)CC2,inactive,inactive
O[C@@H]([C@H](O)[C@H](O)CBr)[C@H](O)CBr,inactive,inactive
COc1cc2c(cc1OC)[C@@H](c1ccccc1)CN(C)CC2,inactive,inactive
CO,inactive,inactive
O=C1[O][Bi][O]c2ccccc21,inactive,inactive
O=P(O)(O)OP(=O)(O)O,inactive,inactive
CC1CC(OC(=O)C(O)c2ccccc2)CC(C)(C)C1 (centres undefined),inactive,inactive
CC[C@H]1NC(=O)[C@@H](NC(=O)c2ncccc2O)[C@@H](C)OC(=O)[C@H](c2ccccc2)NC(=O)[C@@H]2CC(=O)CCN2C(=O)[C@H](Cc2ccccc2)N(C)C(=O)[C@@H]2CCCN2C1=O,inactive,inactive
N=C(N)n1cccn1,inactive,inactive
NC(=O)C1c2ccccc2CCc2ccccc21,inactive,inactive
CC(C)[C@@H](C)/C=C/[C@@H](C)[C@H]1CC[C@H]2/C(=C/C=C3\C[C@@H](O)CC[C@@H]3C)CCC[C@]12C,inactive,inactive
C[S+](C)CCC(N)C(=O)O (centres undefined),inactive,inactive
OCc1ccccc1,inactive,inactive
C=Cc1c(C)c2cc3nc(cc4[nH]c(cc5nc(cc1[nH]2)C(C)=C5CCC(=O)OC)c(CCC(=O)O)c4C)[C@@]1(C)C3=CC=C(C(=O)OC)[C@H]1C(=O)OC,inactive,inactive
C[C@H](CCC(=O)O)[C@H]1CC[C@H]2[C@@H]3[C@H](O)C[C@@H]4C[C@H](O)CC[C@]4(C)[C@H]3C[C@H](O)[C@]12C,inactive,inactive
FC(F)(F)C(F)(F)C(F)(F)C(F)(F)C(F)(F)C(F)(F)F,inactive,inactive
CC(O)CN(C)C (centres undefined),inactive,inactive
CO/N=C(\C(=O)N[C@@H]1C(=O)N2C(C(=O)O)=C(CSc3nnnn3C)CS[C@H]12)c1csc(N)n1,inactive,inactive
CC(=O)N=c1sc(S(N)(=O)=O)nn1C,inactive,inactive
COc1ccc(/C=C/C(=O)OCCC(C)C)cc1,inactive,inactive
Cc1ccccn1,inactive,inactive
C=C(C)C1CC=C(C)CC1 (centres undefined),inactive,inactive
